From PubChem BioAssay (NCI)
This is part of a sample that, as a whole, favours compounds with a hit. Of some 83,000 tested, about 20% had one in any assay.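 In brief: 96-well plates, 48 h treatment, single concentration, percent growth endpoint.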 Active and inactive are the calls of the source. The calls were made as follows: active = growth percent below 10; inactive = the rest.

Experiments:
Experiment in all cases: NCI-60 one-dose screen, 48 h (100 = growth as untreated, 0 = no growth, -100 = all killed)
Conditions in all cases: 10 µM unless noted
SR leukemia = tested on: SR leukemia
RPMI-8226 leukemia = tested on: RPMI-8226 leukemia
OVCAR-8 ovarian = tested on: OVCAR-8 ovarian
OVCAR-5 ovarian = tested on: OVCAR-5 ovarian
OVCAR-4 ovarian = tested on: OVCAR-4 ovarian
SK-OV-3 ovarian = tested on: SK-OV-3 ovarian
IGROV1 ovarian = tested on: IGROV1 ovarian
OVCAR-3 ovarian = tested on: OVCAR-3 ovarian
HS 578T breast = tested on: HS 578T breast
NCI/ADR-RES ovarian = tested on: NCI/ADR-RES ovarian
BT-549 breast = tested on: BT-549 breast
MDA-MB-435 melanoma = tested on: MDA-MB-435 melanoma
SW-620 colon = tested on: SW-620 colon
MCF7 breast = tested on: MCF7 breast
HCC-2998 colon = tested on: HCC-2998 colon
KM12 colon = tested on: KM12 colon
T-47D breast = tested on: T-47D breast
HCT-116 colon = tested on: HCT-116 colon

Measured: growth

N#Cc1c(N)nc2c(nnn2-c2cccc(Br)c2)c1N
inactive: SR leukemia 83.8% | RPMI-8226 leukemia 86.8% | OVCAR-8 ovarian 93.8% | OVCAR-5 ovarian 108% | OVCAR-4 ovarian 107% | SK-OV-3 ovarian 101% | IGROV1 ovarian 93.5% | OVCAR-3 ovarian 106% | HS 578T breast 68.8% | NCI/ADR-RES ovarian 103% | BT-549 breast 97.1% | MDA-MB-435 melanoma 108% | SW-620 colon 96.9% | MCF7 breast 71.4% | HCC-2998 colon 106% | KM12 colon 97%

O=C(NCc1cn(Cc2cccc(Oc3ccccc3)c2)nn1)c1cccnc1NCc1ccc(Cl)cc1
active: RPMI-8226 leukemia -9.55% | OVCAR-3 ovarian 2.33% | NCI/ADR-RES ovarian 0.306% | MDA-MB-435 melanoma -2.51% | HCC-2998 colon 9.38%
inactive: SR leukemia 19.3% | OVCAR-8 ovarian 32.6% | OVCAR-5 ovarian 51.5% | OVCAR-4 ovarian 43.8% | IGROV1 ovarian 60.1% | HS 578T breast 23.8% | T-47D breast 31.9% | BT-549 breast 41.1% | SW-620 colon 36.9% | MCF7 breast 14.9% | HCT-116 colon 22.1%

NC(N)=N/N=C/c1ccc(Br)cc1
active: SK-OV-3 ovarian -19.4% | T-47D breast -26.9% | MDA-MB-435 melanoma -33.1% | MCF7 breast 4.98% | HCT-116 colon -26.3%
inactive: SR leukemia 18.4% | RPMI-8226 leukemia 21.5% | OVCAR-8 ovarian 78.9% | OVCAR-5 ovarian 73.5% | OVCAR-4 ovarian 51.8% | IGROV1 ovarian 19.3% | OVCAR-3 ovarian 62.3% | NCI/ADR-RES ovarian 28.2% | BT-549 breast 92.3% | SW-620 colon 16.8% | HCC-2998 colon 56.7% | KM12 colon 18.3%

CCOC(=O)c1c(C)nc2c(c1N)/C(=C/c1cc(OC)c(OC)c(OC)c1)C(=O)N2c1ccc(OC)cc1
inactive: SR leukemia 12.4% | OVCAR-8 ovarian 37.7% | OVCAR-5 ovarian 85.7% | OVCAR-4 ovarian 87% | SK-OV-3 ovarian 105% | IGROV1 ovarian 33.6% | OVCAR-3 ovarian 42.1% | NCI/ADR-RES ovarian 34.7% | T-47D breast 73.2% | BT-549 breast 46.7% | MDA-MB-435 melanoma 49.5% | SW-620 colon 30.9% | MCF7 breast 14.6% | HCC-2998 colon 95.9% | KM12 colon 43.7%
active: RPMI-8226 leukemia -6.44% | HCT-116 colon -0.0724%

C/C(=N\NC(N)=S)c1nc2ccc(Cl)cc2[nH]1
inactive: SR leukemia 30.5% | RPMI-8226 leukemia 57.6% | OVCAR-8 ovarian 39.1% | OVCAR-5 ovarian 69.8% | OVCAR-4 ovarian 32.3% | SK-OV-3 ovarian 47.1% | IGROV1 ovarian 58.9% | OVCAR-3 ovarian 50.1% | NCI/ADR-RES ovarian 31.1% | T-47D breast 40.5% | BT-549 breast 74.9% | MDA-MB-435 melanoma 54.6% | SW-620 colon 41.4% | HCT-116 colon 35.6% | HCC-2998 colon 55.8% | KM12 colon 32.1%
active: MCF7 breast 8.53%

Cc1cc(=O)c2cc3nc(-c4cccnc4)oc3c(Br)c2o1
inactive: SR leukemia 70.7% | RPMI-8226 leukemia 90% | OVCAR-8 ovarian 99.9% | OVCAR-5 ovarian 90.1% | OVCAR-4 ovarian 101% | SK-OV-3 ovarian 195% | OVCAR-3 ovarian 123% | HS 578T breast 116% | NCI/ADR-RES ovarian 83.9% | T-47D breast 201% | BT-549 breast 103% | MDA-MB-435 melanoma 107% | SW-620 colon 99.5% | MCF7 breast 94.9% | HCT-116 colon 99.9% | HCC-2998 colon 106% | KM12 colon 109%

Fc1ccc(Nc2nc(Nc3ccc(-c4nc5ccccc5[nH]4)cc3)c3cn[nH]c3n2)cc1
active: SR leukemia -21.1% | RPMI-8226 leukemia 1.66% | MCF7 breast 4.38%
inactive: OVCAR-8 ovarian 56.8% | OVCAR-5 ovarian 106% | OVCAR-4 ovarian 81.8% | SK-OV-3 ovarian 90.3% | IGROV1 ovarian 81.6% | OVCAR-3 ovarian 20.3% | HS 578T breast 93.5% | NCI/ADR-RES ovarian 67.5% | T-47D breast 12.1% | MDA-MB-435 melanoma 90.3% | SW-620 colon 10.9% | HCC-2998 colon 82.9% | KM12 colon 54.4%

Nc1c(C(=O)c2ccc(Cl)s2)sc2nc3c(cc12)CCCC3
inactive: SR leukemia 97.3% | RPMI-8226 leukemia 90.9% | OVCAR-8 ovarian 105% | OVCAR-5 ovarian 137% | OVCAR-4 ovarian 112% | SK-OV-3 ovarian 90.8% | IGROV1 ovarian 104% | OVCAR-3 ovarian 106% | HS 578T breast 111% | NCI/ADR-RES ovarian 101% | MDA-MB-435 melanoma 119% | SW-620 colon 106% | MCF7 breast 41.3% | HCT-116 colon 105% | HCC-2998 colon 111% | KM12 colon 96.6%

Cc1nn(-c2ccccc2)c2c1C(c1ccc([N+](=O)[O-])cc1)C(C#N)=C(N)O2 (stereo unspecified)
inactive: SR leukemia 91.5% | RPMI-8226 leukemia 74.1% | OVCAR-8 ovarian 90.9% | OVCAR-5 ovarian 106% | OVCAR-4 ovarian 100% | SK-OV-3 ovarian 107% | IGROV1 ovarian 82.9% | OVCAR-3 ovarian 122% | HS 578T breast 103% | NCI/ADR-RES ovarian 104% | BT-549 breast 123% | MDA-MB-435 melanoma 121% | SW-620 colon 119% | MCF7 breast 96.7% | HCT-116 colon 95.8% | HCC-2998 colon 105% | KM12 colon 109%

O=C1C2=C(CCN(Cc3ccccc3)C2)N2CCN=C2N1Cc1ccc(C(F)(F)F)cc1
inactive: SR leukemia 49.5% | RPMI-8226 leukemia 19% | OVCAR-8 ovarian 17% | OVCAR-5 ovarian 56.9% | SK-OV-3 ovarian 21% | IGROV1 ovarian 33% | OVCAR-3 ovarian 23.9% | NCI/ADR-RES ovarian 16.6% | T-47D breast 24.1% | BT-549 breast 32% | MDA-MB-435 melanoma 24.4% | SW-620 colon 37% | MCF7 breast 21.2% | HCT-116 colon 23% | HCC-2998 colon 23.9% | KM12 colon 39.4%
active: OVCAR-4 ovarian -4.49%

CC(=O)c1sc(-c2ccccc2)cc1N
inactive: SR leukemia 88.4% | RPMI-8226 leukemia 98.1% | OVCAR-8 ovarian 92.8% | OVCAR-5 ovarian 100% | OVCAR-4 ovarian 94.2% | SK-OV-3 ovarian 89.6% | IGROV1 ovarian 105% | OVCAR-3 ovarian 103% | HS 578T breast 89.1% | NCI/ADR-RES ovarian 105% | BT-549 breast 101% | MDA-MB-435 melanoma 94.1% | SW-620 colon 96.5% | MCF7 breast 97.7% | HCC-2998 colon 99.4% | KM12 colon 104%

COc1ccc(-c2cc(-c3cc(OC)ccc3O)[nH]c(=O)c2C#N)cc1
active: MDA-MB-435 melanoma -0.171%
inactive: SR leukemia 10.1% | RPMI-8226 leukemia 56.4% | OVCAR-8 ovarian 64.3% | OVCAR-5 ovarian 119% | OVCAR-4 ovarian 80.5% | SK-OV-3 ovarian 63.5% | IGROV1 ovarian 71.6% | OVCAR-3 ovarian 27.5% | NCI/ADR-RES ovarian 52.7% | T-47D breast 45.6% | BT-549 breast 22.1% | SW-620 colon 34.4% | MCF7 breast 46.4% | HCT-116 colon 33.6% | HCC-2998 colon 72.9% | KM12 colon 41.8%

COc1ccc(C(=O)/C=C/c2cc3c(c(OC)c2)OCC(=O)N3)cc1
active: RPMI-8226 leukemia 5.42% | OVCAR-3 ovarian 2.27%
inactive: SR leukemia 20.4% | OVCAR-8 ovarian 44.8% | OVCAR-5 ovarian 45.7% | OVCAR-4 ovarian 53.7% | SK-OV-3 ovarian 103% | IGROV1 ovarian 80% | NCI/ADR-RES ovarian 36.7% | MDA-MB-435 melanoma 26.2% | SW-620 colon 14.7% | MCF7 breast 31.5% | HCT-116 colon 11.8% | HCC-2998 colon 67.9% | KM12 colon 14.7%

Fc1ccc(Nc2ccc3cc(OCCCN4CCOCC4)ccc3n2)cc1F
inactive: RPMI-8226 leukemia 49.5% | OVCAR-8 ovarian 66.8% | OVCAR-5 ovarian 56.8% | OVCAR-4 ovarian 49.4% | SK-OV-3 ovarian 72.8% | IGROV1 ovarian 72.8% | OVCAR-3 ovarian 68.1% | NCI/ADR-RES ovarian 59.8% | T-47D breast 43.5% | BT-549 breast 68.6% | MDA-MB-435 melanoma 59.9% | SW-620 colon 10% | MCF7 breast 55.7% | HCT-116 colon 47.7% | HCC-2998 colon 20% | KM12 colon 21.3%
active: SR leukemia 8.16%

CCOC(=O)c1c(C)[nH]c(C(=O)CCC(=O)OC)c1C
inactive: SR leukemia 92.5% | RPMI-8226 leukemia 95.8% | OVCAR-8 ovarian 103% | OVCAR-5 ovarian 100% | OVCAR-4 ovarian 107% | SK-OV-3 ovarian 101% | IGROV1 ovarian 104% | OVCAR-3 ovarian 105% | NCI/ADR-RES ovarian 97.9% | T-47D breast 101% | BT-549 breast 84.5% | MDA-MB-435 melanoma 103% | SW-620 colon 108% | MCF7 breast 98% | HCT-116 colon 81% | HCC-2998 colon 99.2% | KM12 colon 103%

O=C(/C=C/C12c3ccccc3C(c3ccccc31)C1C(=O)N(c3ccccc3)C(=O)C12)c1ccc(Cl)cc1 (stereo unspecified)
inactive: SR leukemia 16.9% | OVCAR-8 ovarian 30.7% | OVCAR-4 ovarian 17.6% | IGROV1 ovarian 10.4% | HS 578T breast 14.1% | NCI/ADR-RES ovarian 18.1% | T-47D breast 30.4% | BT-549 breast 16.1% | MCF7 breast 18.4%
active: RPMI-8226 leukemia 4.68% | OVCAR-5 ovarian 8.5% | OVCAR-3 ovarian -53.9% | MDA-MB-435 melanoma 0.197% | SW-620 colon 7.56% | HCT-116 colon -18% | HCC-2998 colon -24%

COC(=O)CCCNC(=O)C(=O)c1c(O)c(O)c(C(C)C)c2cc(C)c(-c3c(C)cc4c(C(C)C)c(O)c(O)c(C(=O)C(=O)NCCCC(=O)OC)c4c3O)c(O)c12
inactive: RPMI-8226 leukemia 17.1% | IGROV1 ovarian 18.2% | HS 578T breast 12.2% | MDA-MB-435 melanoma 13% | SW-620 colon 19.2% | MCF7 breast 10.9% | HCC-2998 colon 29.5%
active: SR leukemia -1.66% | OVCAR-8 ovarian -15.1% | OVCAR-5 ovarian 4.86% | OVCAR-4 ovarian -3.33% | SK-OV-3 ovarian -4.94% | OVCAR-3 ovarian 4.88% | NCI/ADR-RES ovarian 9.74% | BT-549 breast 8.07% | KM12 colon 8.55%

Cc1nc(Nc2ccc(NC(=S)Nc3ccccc3)cc2)nc2nc(Nc3cccc(Cl)c3)[nH]c(=O)c12
inactive: SR leukemia 62.7% | RPMI-8226 leukemia 57.2% | OVCAR-8 ovarian 97.2% | OVCAR-5 ovarian 101% | OVCAR-4 ovarian 102% | SK-OV-3 ovarian 95.7% | OVCAR-3 ovarian 139% | HS 578T breast 67.1% | NCI/ADR-RES ovarian 110% | T-47D breast 89.1% | MDA-MB-435 melanoma 108% | SW-620 colon 98.3% | MCF7 breast 89.8% | HCT-116 colon 94.4% | HCC-2998 colon 114% | KM12 colon 106%
